This is a sample that favours compounds with a hit; in the whole collection about 3.4% have one here.
JMJD2E inh = JMJD2E (human) inhibition; JMJD2E catalytic domain, FDH-coupled NADH fluorescence (FDH is formaldehyde dehydrogenase); Potency, µM (top dose mostly 57.1 µM), for inactives: top-dose activity change, negative = inhibition, most hits filed as inhibitors; 230,000 compounds, 1.6% hits; active means well fitted inhibition curve with a large enough effect, not every such curve was filed as active; inconclusive means small, poorly fitted or top-dose-only effect, or another doubt; inactive means no such curve, though single readings can be large or run the other way;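 further: 0% = wells with enzyme and -100% = buffer wells without enzyme; nearly all actives have a fitted effect of over 50% in size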
GoLoco inh red = RGS12 GoLoco-Gai1 interaction inhibition. 230,000 compounds, 0.44% hits. Potency, µM (doses to about 61.6 µM), for the others: at the highest dose activity, negative = inhibition, usual class: inhibitors. AID 880. Gai1:RGS12 GoLoco peptide FP, rhodamine, 10 min; active means well fitted inhibition curve with a large enough effect, not every such curve was filed as active; inactive means no such curve, though single readings can be large or run the other way; further: nearly all actives have a fitted effect of over 30% in size
Target sequence (P63096 whole entry, looked up): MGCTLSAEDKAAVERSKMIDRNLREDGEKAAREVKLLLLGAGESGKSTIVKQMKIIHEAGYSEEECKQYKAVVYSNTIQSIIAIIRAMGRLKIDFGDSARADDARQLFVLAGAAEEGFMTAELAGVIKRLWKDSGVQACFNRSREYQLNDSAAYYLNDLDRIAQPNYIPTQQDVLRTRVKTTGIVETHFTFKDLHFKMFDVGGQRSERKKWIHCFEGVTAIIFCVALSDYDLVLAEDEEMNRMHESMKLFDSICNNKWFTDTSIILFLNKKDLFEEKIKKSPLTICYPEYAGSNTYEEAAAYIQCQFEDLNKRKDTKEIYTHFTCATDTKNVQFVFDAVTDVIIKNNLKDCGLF
Tau ThT inhib = tau fibrillization inhibition (ThT binding); recombinant tau K18 P301L, heparin-induced fibrillization, ThT fluorescence; P10636; Potency, µM (top dose mostly 57.4 µM), for inactives: at the highest dose activity, negative = inhibition, most hits filed as inhibitors; 270,000 compounds, 2.1% hits; further: nearly all actives have a fitted effect of over 55% in size
Target sequence (P10636 561-689 P618L limits assumed): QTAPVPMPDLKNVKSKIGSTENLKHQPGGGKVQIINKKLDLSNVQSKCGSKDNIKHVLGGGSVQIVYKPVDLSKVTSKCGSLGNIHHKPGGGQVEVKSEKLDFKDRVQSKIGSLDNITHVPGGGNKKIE
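Heparin-induced fibrillization of the P301L-mutant K18 repeat-domain fragment of human tau was followed by ThT binding in quantitative high-throughput format.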
Tau fluor counter = counter-screen for tau fibril formation inhibitors | tau K18 P301L Alexa594 fluorescence, heparin fibrillization | 280,000 compounds, 0.93% hits | Potency, µM (series often up to 57.7 µM), for the others: top-dose activity change, negative = decrease; further: nearly all actives have a fitted effect of over 55% in size
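Human tau K18 P301L (15 uM unlabeled, 0.24 uM Alexa 594-labeled) in 100 mM sodium acetate pH 7 with 20 uM heparin, 6 hr at 37 C. ThT 30 uM added, 1 hr ambient; Alexa 594 FP and total fluorescence read at 555/632 nm.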
Tau FP inhib = tau fibrillization inhibition (FP); P10636; K18 P301L tau heparin fibrillization, Alexa594 FP, 6 h; Potency, µM (series often up to 57.7 µM), for the others: at the top dose activity, negative = inhibition, most hits filed as inhibitors; 280,000 compounds, 0.39% hits; further: nearly all actives have a fitted effect of over 55% in size
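Heparin (20 uM) drove fibril formation of recombinant tau K18 P301L, 15 uM unlabeled with 0.24 uM Alexa 594 label, for 6 hr at 37 C in 100 mM sodium acetate pH 7. Fluorescence polarization (555/632 nm) read 1 hr after 30 uM ThT.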
* marks the source's active call; other numbers are inactive results; u = inconclusive; x = no result given; [ ] = another dose, or the depositor's remark. Unless noted, the call rests on the fitted dose curve; in most records, active means well fitted curve in the direction sought with a large enough effect; inconclusive means small, poorly fitted or top-dose-only effect, or another doubt; inactive means no such curve, though single readings can be large; an effect the other way counts as inactive or inconclusive. Unless noted, on the % scale 0 is the no-effect control and ±100 the full control effect; potency means the concentration at half of the fitted maximal effect.

SMILES | JMJD2E inh | GoLoco inh red | Tau ThT inhib | Tau fluor counter | Tau FP inhib
CCC(=O)c1ccc(OC)c(OC)c1 | 3.2% | 3.7% | -6.1% | -6.3% | 6.7%
CC(=NCCc1c[nH]c2ccccc12)c1c(O)n(Cc2ccccc2)c(=O)[nH]c1=O | -17.1% | -1.7% | -17.8% | -26.3% | -2.2%
O=C1NC(=O)C(=Cc2ccc(N3CCOCC3)o2)C(=O)N1 | 17.8µM* | 12.6% | u | 1.7% | -8.0%
Cc1ccc(-c2nc(S(=O)(=O)c3ccc(C)cc3)c(SCC(=O)Nc3ccc(F)cc3)o2)cc1 | x | x | -2.1% | u | u
O=C(Nc1ccc(Br)cc1)c1ccc(Cl)c(S(=O)(=O)N2CCCCCC2)c1 | x | x | 9.2% | u | u
CN=C=S | x | 5.0% | x | x | x
O=[N+]([O-])c1cc(F)c(N2CCCCCC2)cc1N1CCNCC1 | 9.8% | 25.9% | u | -9.2% | -0.7%
Cc1ccc(/C=C2/C(=O)NC(=O)N(CCc3ccc(F)cc3)C2=O)o1 | -7.6% | 284.4% | u | -4.6% | -4.8%
C/C(=N\NC(=O)c1ccncc1)c1c(O)n(-c2ccccc2)c(=O)[nH]c1=O | u | 6.5% | -12.0% | -10.0% | 6.4%
CC(C)=CCCC(C)C1CC[C@@]2(C)C3=C(CC[C@@]12C)C1(C)CCC(O)C(C)(C)C1CC3 (some centres undefined) | -9.0% | -0.7% | u | -11.9% | -7.3%
CS(=O)c1ccc(-c2nc(-c3ccc(F)cc3)c(-c3ccncc3)[nH]2)cc1 (centres undefined) | u | 3.7% | 5.6% | -0.8% | -7.8%
CCn1c(O)c(N=Nc2ccc(S(=O)(=O)N3CCOCC3)cc2)c(=O)n(CC)c1=S | 9.3% | 10.0% | 8.91µM* | -27.6% | -11.7%
O=C(O)CCn1cc(C=C2C(=O)NC(=S)NC2=O)c(-c2cc3ccccc3oc2=O)n1 | -3.6% | 140.2% | 10.1% | 13.8% | 5.9%
Oc1c(Br)cc(Br)cc1Oc1ccc(Br)cc1Br | 11.2% | 3.7% | 31.6µM* | u | u
O=C(O)c1cccc(Cl)c1 | x | -3.7% | x | x | x
Nc1cc2nc3ccccc3nc2cc1N | -1.7% | -71.9% | 10µM* | u | u
O=C(O)c1cc(O)c(O)c(O)c1 | 0.355µM* | -8.9% | 1.26µM* | 3.98µM*[quencher] | 2µM*
C[C@H](CN(C)C)C(C#N)(c1ccccc1)c1ccccc1 | x | -0.9%[14.2 µM] | x | x | x
CC(C)C1C(=O)N2CCCC2[C@]2(O)O[C@@](NC(=O)[C@@H]3C=C4c5cccc6[nH]cc(c56)C[C@H]4N(C)C3)(C(C)C)C(=O)N12 (some centres undefined) | u | 0.1% | 20µM* | u | u
Cc1ccccc1C(=O)Nc1sc2c(c1C(=O)O)CCC(C(C)(C)C)C2 (centres undefined) | x | x | 20µM* | u | -7.9%
O=[As](O)(O)c1ccc(N=Nc2ccc([As](=O)(O)O)cc2)cc1 | x | 7.2%[14.2 µM] | x | x | x
CCCc1cc2c(n1Cc1ccc(C)cc1)C(C)C1CN(C(=O)c3ccccc3)C(C)(C(=O)OC)C21 (centres undefined) | u | 30.9% | u | -26.8% | -6.2%
C/C(=N\NP(=S)(c1ccccc1)c1ccccc1)c1ccc(O)cc1O | -12.5% | 3.9% | u | 31.6µM*[quencher] | -2.6%
O=C(O)[C@H](Cc1cnc[nH]1)N1C(=O)c2ccccc2C1=O | x | 4.4%[14.2 µM] | x | x | x
O=C(O)C(Cl)(Cl)Br | x | -0.5% | x | x | x
SMILES | JMJD2E inh | GoLoco inh red | Tau ThT inhib | Tau fluor counter | Tau FP inhib
N#CCCCC[N+]12CN3CN(CN(C3)C1)C2 | x | 6.5%[14.2 µM] | x | x | x
N/C(=N\N=C\c1ccc(O)cc1O)N[N+](=O)[O-] | 25.1µM* | 16.0% | u | -13.6% | 1.6%
O=C1NC(=O)c2c1c1c3ccccc3[nH]c1c1[nH]c3ccccc3c21 | x | -27.8% | u | 14.1µM*[quencher] | -8.6%
COc1ccc(N2C(=O)NC(=O)/C(=C\c3ccc([N+](=O)[O-])s3)C2=O)cc1 | 25.1µM* | 229.6% | 14.1µM* | u | u
CC(C)C[C@H]1C(=O)N2CCCC2[C@]2(O)O[C@](NC(=O)[C@@H]3C=C4c5cccc6[nH]cc(c56)CC4N(C)C3)(C(C)C)C(=O)N12 (some centres undefined) | u | 60.3% | 12.6µM* | u | u
Cc1ccc(N2C(=O)NC(=O)/C(=C/c3cnc(-c4ccccc4)nc3)C2=O)cc1C | 12.6µM* | 84.5% | 15.8µM* | -23.0% | u
COc1ccc2c(c1O)-c1cc(O)cc3c1[C@@H](C2)N(C)CC3 | x | -4.4% | -16.3% | -17.6% | 0.5%
Brc1ccc(Oc2ccc(Br)cc2Br)c(Br)c1 | x | -0.5% | x | x | x
Cc1c(N=Nc2c(O)[nH]c(=S)[nH]c2=O)c(=O)n(-c2ccccc2)n1C | -5.5% | 30.7% | u | -7.3% | u
COc1cc(C(=O)NCCSc2c(-c3ccccc3)[nH]c3ccccc23)cc(OC)c1OC | x | x | -9.1% | 8.91µM*[quencher] | -1.6%
CN(C)CCCc1c[nH]c2ccccc12 | x | -0.5%[14.2 µM] | x | x | x
CCOc1ccc(-n2c(O)c(C=Nc3ccc(N(CC)CC)cc3)c(=O)[nH]c2=O)cc1 | -5.6% | 14.3% | u | -25.7% | -1.3%
CC(C)c1ccc(N2C(=O)NC(=O)/C(=C\c3cnc(-c4ccccc4)nc3)C2=O)cc1 | 20µM* | 85.9% | 22.4µM* | -19.3% | u
CN1CC[C@@]2(C)c3cc(O)ccc3N(C)C12 (some centres undefined) | 5.01µM* | -37.5% | 7.08µM* | u | 8.91µM*
